The whole screen tested about 110,000 compounds, of which about 610 (0.55%) were called active. Roughly 3% stayed inconclusive and do not appear here. The call rests on the fitted dose curve; in most records, active means well fitted inhibition curve with a large enough effect; inconclusive means small, poorly fitted or top-dose-only effect; inactive means no such curve, though single readings can be large or run the other way. The full list was thinned out, with actives kept by preference.
Target: Polyunsaturated fatty acid lipoxygenase ALOX15B (Homo sapiens) (UniProt O15296)
Sequence (O15296 whole entry, looked up): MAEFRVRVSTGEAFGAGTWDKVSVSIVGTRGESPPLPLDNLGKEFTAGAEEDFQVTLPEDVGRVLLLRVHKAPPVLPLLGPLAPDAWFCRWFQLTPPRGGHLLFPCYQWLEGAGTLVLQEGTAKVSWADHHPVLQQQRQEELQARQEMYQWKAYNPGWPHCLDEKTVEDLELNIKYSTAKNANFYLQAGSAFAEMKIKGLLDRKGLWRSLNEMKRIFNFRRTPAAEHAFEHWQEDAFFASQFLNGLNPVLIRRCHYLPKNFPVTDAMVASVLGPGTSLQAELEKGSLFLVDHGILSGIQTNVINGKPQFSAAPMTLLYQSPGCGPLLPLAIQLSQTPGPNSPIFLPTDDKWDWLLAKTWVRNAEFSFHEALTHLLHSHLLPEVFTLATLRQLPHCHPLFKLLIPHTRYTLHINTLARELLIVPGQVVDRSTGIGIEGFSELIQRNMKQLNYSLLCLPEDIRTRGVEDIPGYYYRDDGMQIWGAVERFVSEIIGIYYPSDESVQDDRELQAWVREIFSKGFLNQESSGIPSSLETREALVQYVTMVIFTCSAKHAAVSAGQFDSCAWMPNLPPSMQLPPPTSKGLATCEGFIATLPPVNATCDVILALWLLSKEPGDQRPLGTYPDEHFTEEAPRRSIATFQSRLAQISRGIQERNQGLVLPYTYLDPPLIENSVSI
Test: qHTS Assay for Inhibitors of 15-hLO-2 (15-human lipoxygenase 2); further: nearly all actives have a fitted effect of over 60% in size
Conditions: purified 15hLO-2, xylenol orange hydroperoxide absorbance; series mostly up to 57.1 µM; activity change, negative = inhibition: at the top concentration
Source text: Assay Overview: NIH Molecular Libraries Screening Centers Network [MLSCN] NIH Chemical Genomics Center [NCGC] MLSCN Grant: MH081283-01A1 PI Name: Holman, T.R., University of California, Santa Cruz Human lipoxygenase 15hLO-2 is a member of the closely related lipoxygenase family of enzymes which catalyze the site-specific oxidation of arachidonic acid to various hormone precursor molecules and as such is a candidate for drug development in a variety of disease areas, such as cancer and inflammation. Inhibition of 15hLO-2 activity was screened by utilizing arachidonic acid as a substrate. The extent of hydroperoxide product formation was measured by a secondary chromogenic reaction in which xylenol orange (XO, Sigma-Aldrich, cat. number 39,818-7) reacts with the ferric ions produced from the reaction between the hydroperoxide and ferrous ions. The Fe(III)-XO complex is characterized with red-shifted absorbance at 560 nm. A purified preparation of human 15hLO-2 was supplied by Professor Ted Holman, University of California, Santa Cruz.
Assay Protocol: Buffer: 25 mM Hepes pH 7.5, 0.01% Triton X-100. Reagents/Controls: Buffer in columns 3 and 4 as negative control (no enzyme). Substrate solution: 45 uM arachidonic acid (Sigma-Aldrich, St. Louis, MO) final concentration dispensed throughout the plate. Enzyme: 50 nM 15hLO-2 final concentration in columns 1, 2, 5-48. Column 1 is neutral (100% activity). Column 2 contained pin-transferred titration of NDGA (nordihidroguaiaretic acid, Sigma-Aldrich, N 5023, top concentration 10 mM in DMSO, then 1:2 dilution in duplicate). (Dilution factor: 23 nL into 4 uL.) Chromogenic detection reagent (divalent iron/xylenol orange, Fe-XO): 200 uM xylenol orange plus 300 uM ferrous ammonium sulfate prepared freshly in 50 mM sulfuric acid. Assay Steps: Three uL of enzyme were dispensed to 1536-well Greiner black clear bottom plates. Compounds and controls (23 nL) were transferred via Kalypsys PinTool. The plates were incubated for 15 min at room temperature, and then 1 uL of substrate solution was added to start the reaction. After room temperature incubation for 90 minutes, 4 uL of Fe-XO solution was added to each well followed by a short spin (1000 rpm, 15 sec) and the plates were then incubated for 30 min. The absorbance at 405 and 573 nm were measured using ViewLux (Perkin-Elmer) High-throughput CCD imager and absorbance protocol settings. The 573-to-405 absorbance ratio was used to compute reaction progress.
On the % scale 0 is the no-effect control and ±100 the full control effect; potency means the concentration at half of the fitted maximal effect.

Compound | activity change, negative = inhibition | Potency
COc1ccc(N(CC(=O)NC2CCCCC2)S(=O)(=O)c2c(C)[nH]c(=O)[nH]c2=O)cc1 | -0.497% (inactive) | 
Clc1ccc(-n2nnnc2CN2CCCCC2)cc1Cl | 0.993% [at 11.4 µM] (inactive) | 
O=C(c1cccc(F)c1)N1CCN(c2ccc([N+](=O)[O-])c(N3CCCCC3)c2)CC1 | -15.7% (inactive) | 
O=C(CCc1ccc(S(=O)(=O)N2CCOCC2)cc1)Nc1ccc2ccccc2c1 | -2.44% (inactive) | 
CC(C)CCSc1ncnc2c1oc1nc3c(cc12)COC(C)(C)C3 | 13.4% (inactive) | 
COC(=O)CSc1snnc1-c1ccc(Cl)c(Cl)c1 | 2.53% (inactive) | 
O=C(NCc1ccco1)C1(c2ccc(Cl)cc2)CCCC1 | -3.03% (inactive) | 
Oc1c(Cl)cc(Cl)c(Cl)c1Cc1c(O)c(Cl)cc(Cl)c1Cl |  | 10 µM (active)
CCCCN(CC)CCNC(=O)c1[nH]c(C)c(C(C)=O)c1C | 3.09% (inactive) | 
Cc1ccc(-n2c(SCC(=O)NCc3ccc4c(c3)OCO4)nnc2-c2cccnc2)c(C)c1 | -2.26% (inactive) | 
Cc1ccc(-c2csc(NC(=O)c3cccs3)n2)cc1 | 27.2% (inactive) | 
O=C1OCCN1C(=O)[C@H]1[C@H](c2ccc(Cl)cc2)C(c2cccc(Cl)c2)=NN1c1ccc(Br)cc1 | 4.34% [at 0.0915 µM] (inactive) | 
O=c1c2ccccc2nc2n1C(CSCc1ccccc1)CS2 (centres undefined) | -0.0852% (inactive) | 
O=C(NCc1ccc2c(c1)OCO2)C12CC3CC(CC(C3)C1)C2 | -1.12% (inactive) | 
CN=C1SC(CC(=O)Nc2ccc(C(=O)O)cc2)C(=O)N1C (centres undefined) | 7.34% (inactive) | 
CCN1C(=O)/C(=C2/Sc3ccccc3N2CCCS(=O)(=O)O)SC1=S |  | 15.8 µM (active)
O=C1OCCN1C(=O)[C@H]1[C@H](c2ccccc2)C(c2ccc(F)cc2)=NN1c1ccccc1 | -26.1% [at 0.0915 µM] (inactive) | 
COc1ccc(C)cc1NC(=O)CCS(=O)(=O)c1cccc2nonc12 | -1.24% (inactive) | 
CCn1c(O)c2ccc(C(=O)N=NC(=O)c3cccnc3)cc2c1O | 1.39% (inactive) | 
CC(C)NC(=O)C(=O)NCCN1CCN(S(=O)(=O)c2ccc(Cl)cc2)CC1 | 8.55% (inactive) | 
Oc1cc2c(cc1O)CN(C(=S)NCCc1ccc(Cl)cc1)CCC2 |  | 12.6 µM (active)
Cc1ccc(CNC(=O)CCNC(=O)Cn2ccc3ccccc3c2=O)cc1 | 10.9% (inactive) | 
Cc1ccnc(-n2sc3ccccc3c2=O)n1 |  | 7.94 µM (active)
Cc1nc(NC2=NC(C(=O)Nc3ccc(Cl)cc3)CC(=O)N2)nc2ccccc12 (centres undefined) | -5.2% (inactive) | 
O=C(O)c1cc2ccccc2c(=O)s1 | 1.13% (inactive) | 
COc1ccc(-c2nnc(SC(C)C#N)o2)cc1 (centres undefined) | 0.86% (inactive) | 
CCC(=O)Nc1ccc(C(=O)Nc2cccc(OC)c2)cc1 | 2.43% (inactive) | 
Cc1ccc(NC(=S)Nc2ncccc2C)c(C)c1 |  | 7.94 µM (active)
CCOn1c(SC(C)C)nc2ccccc2c1=O | 0.625% (inactive) | 
